# According to the supplement of paper PMC10037445:
# Whole data set: some 2,900 compounds, median “NF-kB SEAP reporter activity, fold change vs agonist alone” near 0.99, cut for the highest 2% near 2.6. The sample holds the highest values, similar compounds and a random draw of the others, so the mix is not that of the screen.
# Assays:
# RAW-Dual [1] = assay: NF-kB SEAP reporter activity, fold change vs agonist alone; higher = enhanced NF-kB activity
# Procedure, shortened: (§1)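 Reporter activity is given as fold change relative to agonist-alone wells. To measure it, 50 nL of library stock was pin-tooled onto RAW-Dual macrophages (50,000 cells/well, DMEM, 384-well plates), a PRR agonist followed 1 h later, and cells stayed at 37 °C, 5% CO2. Twenty hours on, supernatant was assayed for IRF (QuantiLuc luminescence) and NF-κB (QuantiBlue, 620 nm absorbance), and wells under 70% of agonist-control IncuCyte confluency in both mask sets were marked cytotoxic.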
# RAW-Dual [2] = assay: NF-kB SEAP reporter activity, fold change vs agonist alone; cytotoxicity flag (confluency mask): cytotoxic (confluency <70% of control); library stock concentration (final ~1000-fold dilution): 10 mM; higher = enhanced NF-kB activity
# Procedure, shortened: as §1
# RAW-Dual [3] = assay: NF-kB SEAP reporter activity, fold change vs agonist alone; cytotoxicity flag (confluency mask): not cytotoxic; library stock concentration (final ~1000-fold dilution): 10 mM; higher = enhanced NF-kB activity
# Procedure, shortened: as §1
# RAW-Dual [4] = assay: NF-kB SEAP reporter activity, fold change vs agonist alone; cytotoxicity flag (confluency mask): not cytotoxic; library stock concentration (final ~1000-fold dilution): .1 mM; higher = enhanced NF-kB activity
# Procedure, shortened: as §1
# [5] = library stock concentration (final ~1000-fold dilution): 10 mM, cytotoxicity flag (confluency mask): cytotoxic (confluency <70% of control), agonist: Imiquimod (TLR7) […]
# [6] = library stock concentration (final ~1000-fold dilution): 10 mM, cytotoxicity flag (confluency mask): cytotoxic (confluency <70% of control), agonist: MPLA (TLR4) […]
# [7] = agonist: ODN 1826 (TLR9) 0.5 ug/mL
# [8] = agonist: Pam2CSK4 (TLR2/6) 0.1 ug/mL
# [9] = agonist: Pam3CSK4 (TLR2/1) 0.1 ug/mL
# [10] = library stock concentration (final ~1000-fold dilution): 10 mM, cytotoxicity flag (confluency mask): not cytotoxic, agonist: Imiquimod (TLR7) […]
# [11] = library stock concentration (final ~1000-fold dilution): 10 mM, cytotoxicity flag (confluency mask): not cytotoxic, agonist: MPLA (TLR4) […]
smiles,measurement,setting,value
COc1ccc(CC2NCC(O)C2OC(C)=O)cc1 (stereo not drawn),NF-kB SEAP reporter activity,RAW-Dual [1]; [5],0.133
same,NF-kB SEAP reporter activity,RAW-Dual [1]; [6],0.231
same,NF-kB SEAP reporter activity,RAW-Dual [2]; agonist: LPS (TLR4) 0.1 ug/mL,0.216
same,NF-kB SEAP reporter activity,RAW-Dual [2]; [7],0.171
same,NF-kB SEAP reporter activity,RAW-Dual [2]; [8],0.0635
same,NF-kB SEAP reporter activity,RAW-Dual [2]; [9],0.145
O.O=C1C=CCC2C3CCCN4CCCC(CN12)C34 (stereo not drawn),NF-kB SEAP reporter activity,RAW-Dual [1]; [10],0.531
same,NF-kB SEAP reporter activity,RAW-Dual [1]; [11],0.792
same,NF-kB SEAP reporter activity,RAW-Dual [3]; agonist: LPS (TLR4) 0.1 ug/mL,1.41
same,NF-kB SEAP reporter activity,RAW-Dual [3]; [7],0.558
same,NF-kB SEAP reporter activity,RAW-Dual [3]; [8],0.957
same,NF-kB SEAP reporter activity,RAW-Dual [3]; [9],1.11
CC1=CC2Cc3[nH]c(=O)ccc3C3(C1)NCCCC23 (stereo not drawn),NF-kB SEAP reporter activity,RAW-Dual [1]; [10],0.933
same,NF-kB SEAP reporter activity,RAW-Dual [1]; [11],1.03
same,NF-kB SEAP reporter activity,RAW-Dual [3]; agonist: LPS (TLR4) 0.1 ug/mL,1.12
same,NF-kB SEAP reporter activity,RAW-Dual [3]; [7],0.952
same,NF-kB SEAP reporter activity,RAW-Dual [3]; [8],1.11
same,NF-kB SEAP reporter activity,RAW-Dual [3]; [9],1.22
Cc1c(C(C)C2NCC(C)CC2O)ccc2c1CC1C2CC=C2CC(O)CCC21C (stereo not drawn),NF-kB SEAP reporter activity,RAW-Dual [1]; [10],0.945
same,NF-kB SEAP reporter activity,RAW-Dual [1]; [11],1.15
same,NF-kB SEAP reporter activity,RAW-Dual [3]; agonist: LPS (TLR4) 0.1 ug/mL,1.1
same,NF-kB SEAP reporter activity,RAW-Dual [3]; [7],1.02
same,NF-kB SEAP reporter activity,RAW-Dual [3]; [8],0.866
same,NF-kB SEAP reporter activity,RAW-Dual [3]; [9],1.03
O=C(CBr)N1CC([N+](=O)[O-])([N+](=O)[O-])C1,NF-kB SEAP reporter activity,RAW-Dual [1]; [5],0.542
same,NF-kB SEAP reporter activity,RAW-Dual [1]; [6],0.295
same,NF-kB SEAP reporter activity,RAW-Dual [2]; agonist: LPS (TLR4) 0.1 ug/mL,0.335
same,NF-kB SEAP reporter activity,RAW-Dual [2]; [7],0.252
same,NF-kB SEAP reporter activity,RAW-Dual [2]; [8],0.0912
same,NF-kB SEAP reporter activity,RAW-Dual [2]; [9],0.189
Cc1sc2c(c1C)C(c1ccc(Cl)cc1)=NC(CC(=O)Nc1ccc(O)cc1)c1nnc(C)n1-2 (stereo not drawn),NF-kB SEAP reporter activity,RAW-Dual [1]; [10],1.49
same,NF-kB SEAP reporter activity,RAW-Dual [1]; [11],2.56
same,NF-kB SEAP reporter activity,RAW-Dual [3]; agonist: LPS (TLR4) 0.1 ug/mL,3.19
same,NF-kB SEAP reporter activity,RAW-Dual [3]; [7],2.24
same,NF-kB SEAP reporter activity,RAW-Dual [3]; [8],0.856
same,NF-kB SEAP reporter activity,RAW-Dual [3]; [9],1.74
Cc1sc2c(c1C)C(c1ccc(Cl)cc1)=NC(CC(=O)OC(C)(C)C)c1nnc(C)n1-2 (stereo not drawn),NF-kB SEAP reporter activity,RAW-Dual [1]; [5],2.49
same,NF-kB SEAP reporter activity,RAW-Dual [1]; [6],2.26
same,NF-kB SEAP reporter activity,RAW-Dual [2]; agonist: LPS (TLR4) 0.1 ug/mL,2.05
same,NF-kB SEAP reporter activity,RAW-Dual [2]; [7],1.9
same,NF-kB SEAP reporter activity,RAW-Dual [2]; [8],0.784
same,NF-kB SEAP reporter activity,RAW-Dual [2]; [9],1.19
CCNC(=O)CC1N=C(c2ccc(Cl)cc2)c2cc(OC)ccc2-n2c(C)nnc21 (stereo not drawn),NF-kB SEAP reporter activity,RAW-Dual [1]; [10],1.41
same,NF-kB SEAP reporter activity,RAW-Dual [1]; [11],2.47
same,NF-kB SEAP reporter activity,RAW-Dual [3]; agonist: LPS (TLR4) 0.1 ug/mL,2.57
same,NF-kB SEAP reporter activity,RAW-Dual [3]; [7],1.9
same,NF-kB SEAP reporter activity,RAW-Dual [3]; [8],0.886
same,NF-kB SEAP reporter activity,RAW-Dual [3]; [9],1.43
Cc1sc2c(c1C)C(c1ccc(Cl)cc1)=NC(CC(N)=O)c1nnc(C)n1-2 (stereo not drawn),NF-kB SEAP reporter activity,RAW-Dual [1]; [10],1.43
same,NF-kB SEAP reporter activity,RAW-Dual [1]; [11],2.38
same,NF-kB SEAP reporter activity,RAW-Dual [3]; agonist: LPS (TLR4) 0.1 ug/mL,2.51
same,NF-kB SEAP reporter activity,RAW-Dual [3]; [7],1.97
same,NF-kB SEAP reporter activity,RAW-Dual [3]; [8],0.734
same,NF-kB SEAP reporter activity,RAW-Dual [3]; [9],1.69
COc1ccc2c(c[n+](C)c3c4cc5c(cc4ccc23)OCO5)c1OC.Cl,NF-kB SEAP reporter activity,RAW-Dual [1]; [10],0.228
same,NF-kB SEAP reporter activity,RAW-Dual [1]; [11],0.224
same,NF-kB SEAP reporter activity,RAW-Dual [3]; agonist: LPS (TLR4) 0.1 ug/mL,0.278
same,NF-kB SEAP reporter activity,RAW-Dual [3]; [7],0.195
same,NF-kB SEAP reporter activity,RAW-Dual [3]; [8],0.15
same,NF-kB SEAP reporter activity,RAW-Dual [3]; [9],0.163
O=c1[nH]c2ccccc2n1C1CCN(Cc2ccc(-c3nc4cc5nc[nH]c5cc4nc3-c3ccccc3)cc2)CC1,NF-kB SEAP reporter activity,RAW-Dual [1]; [10],0.45
same,NF-kB SEAP reporter activity,RAW-Dual [1]; [11],1.05
same,NF-kB SEAP reporter activity,RAW-Dual [3]; agonist: LPS (TLR4) 0.1 ug/mL,1.2
same,NF-kB SEAP reporter activity,RAW-Dual [3]; [7],0.187
same,NF-kB SEAP reporter activity,RAW-Dual [3]; [8],0.317
same,NF-kB SEAP reporter activity,RAW-Dual [3]; [9],0.427
Br.COc1ccc2c(c1)C13CCCCC1C(C2)N(C)CC3.O (stereo not drawn),NF-kB SEAP reporter activity,RAW-Dual [1]; [11],0.902
same,NF-kB SEAP reporter activity,RAW-Dual [3]; agonist: LPS (TLR4) 0.1 ug/mL,0.802
same,NF-kB SEAP reporter activity,RAW-Dual [3]; [7],0.615
same,NF-kB SEAP reporter activity,RAW-Dual [3]; [8],0.806
same,NF-kB SEAP reporter activity,RAW-Dual [3]; [9],0.824
Br.CN1C2CC(OC(=O)C(CO)c3ccccc3)CC1C1OC12.O.O.O (stereo not drawn),NF-kB SEAP reporter activity,RAW-Dual [1]; [10],0.88
same,NF-kB SEAP reporter activity,RAW-Dual [1]; [11],1.09
same,NF-kB SEAP reporter activity,RAW-Dual [3]; agonist: LPS (TLR4) 0.1 ug/mL,0.989
same,NF-kB SEAP reporter activity,RAW-Dual [3]; [7],0.789
same,NF-kB SEAP reporter activity,RAW-Dual [3]; [8],1.04
same,NF-kB SEAP reporter activity,RAW-Dual [3]; [9],1.12
Cc1cccc(-c2ccnc3c(C(N)=O)cnn23)c1,NF-kB SEAP reporter activity,"RAW-Dual [1]; library stock concentration (final ~1000-fold dilution): .1 mM, cytotoxicity flag (confluency mask): not cytotoxic, agonist: Imiquimod (TLR7) […]",0.791
same,NF-kB SEAP reporter activity,"RAW-Dual [1]; library stock concentration (final ~1000-fold dilution): .1 mM, cytotoxicity flag (confluency mask): not cytotoxic, agonist: MPLA (TLR4) […]",1.15
same,NF-kB SEAP reporter activity,RAW-Dual [4]; agonist: LPS (TLR4) 0.1 ug/mL,1.21
same,NF-kB SEAP reporter activity,RAW-Dual [4]; [7],1.28
same,NF-kB SEAP reporter activity,RAW-Dual [4]; [8],1.25
same,NF-kB SEAP reporter activity,RAW-Dual [4]; [9],1.13
